# Reference: PubChem BioAssay (NCI)
# About 79,000 compounds went through this panel and 15% of them were active in at least one assay; those are over-represented in the sample as a whole. A number with no mark means an inactive call. Cut-off read from the data, not from the text of the source: active = growth inhibition above about 70%; inactive = the rest.
# Test: NCI Yeast Anticancer Drug Screen. Data for the bub3 strain (AID 167)
# Details: S. cerevisiae bub3 mutant strain, at 50.0 µM, hits give high values
# How it was run: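 Compounds were applied to a genetically altered yeast strain carrying a cell-cycle control defect. Growth inhibition was scored against vehicle-treated controls.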
row,SMILES,growth inhibition [%]
1,N#C/C(=C\c1ccco1)C(N)=O,10.9
2,COCCCNC(=O)c1nc2ccccc2c(=O)n1NC(=O)Cc1ccccc1,0.3
3,COc1ccc(CCN2CCc3c(C)c(C#N)c4nc5ccccc5n4c32)cc1OC,52.4
4,COc1cc2c(c(O)c1C)C(=O)CC(c1ccccc1)O2 (configuration not stated),-4.25
5,CC(C)=CC(=O)OC1C2C(C)C(=O)OC2C(O)C(C)C2C=CC(=O)C21C (configuration not stated),11.1
6,NC(=O)NNCc1ccccc1,-5.6
7,O=C1CCC(CC2CCCCC2)CC1,-17.7
8,CC(C)Nc1ccc(O)cc1,-10.3
9,NC(=O)CC(N)C(=O)NC(Cc1ccccc1)C(=O)NC(Cc1ccccc1)NC(=O)C(Cc1c[nH]c2ccccc12)C(=O)O (configuration not stated),1.85
10,CCOC(=O)c1nc2ccc(C(F)(F)F)cc2nc1Nc1ccc(Cl)c(Cl)c1,-1.35
11,Cc1ncc(CSc2ccccc2N)c(CO)c1O,5.5
12,CCOC(=O)C(C(=O)OCC)C(C(=O)OCC)C(=O)OCC,-14.5
13,OCC=C1CCCCCC1,12.3
14,CSC(=S)c1ccc(NSc2ccccc2[N+](=O)[O-])cc1,20.4
15,COc1ccc(CCNC(=O)Cc2cc(OCc3ccccc3)c(OC)cc2[N+](=O)[O-])cc1OC,-4.2
16,O=C(O)c1c(Br)c(Br)c(Br)c(Br)c1C(=O)Nc1ccc(Br)cc1,2.75
17,O=C1OC(C(O)C(O)C(O)CO)C(O)C1O (configuration not stated),28.3
